According to the supplement of paper PMC10849652:
Of roughly 7,900 targets only a part is listed; those with a hit were picked by preference. About 0.6% of all pairs of compound and target were hits. A number with no mark means an inactive call.

How the values were obtained:
Assay in all cases: log2 fold change, soluble protein after heating vs DMSO (PISA); higher = thermal stabilisation; K562 cells, 10 uM, 30 min; active = over 0.2 and 3.5 SD of the protein, either way, in both replicates (recomputed)
[1] = compound: CC[C@@H]1C(=O)N(C)c2cnc(Nc3ccc(C(=O)NC4CCN(C)CC4)cc3OC)nc2N1C1CCCC1
Summary of the method: (§1)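 Values are thermal stability changes relative to control samples and are taken from duplicates. They are stated as log2 fold changes. Before quantification by TMTpro 16plex LC-MS/MS with equalised channel sums, K562 cells at 2×10^6 cells/mL were treated with 10 μM compound for 30 min, heated in aliquots for 3 min across 48°C-58°C, pooled, extracted in PBS with 0.5% NP-40 at 4°C, and centrifuged at 21,000xg for 90 min to give the soluble supernatant.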

volasertib = compound: CC[C@@H]1C(=O)N(C)c2cnc(Nc3ccc(C(=O)N[C@H]4CC[C@H](N5CCN(CC6CC6)CC5)CC4)cc3OC)nc2N1C(C)C [volasertib]
Summary of the method: as §1

[2] = compound: CC[C@H](C)N1C=C(C2=C(C=C(C=C21)C3=CN=C(C=C3)N4CCNCC4)C(=O)NCC5=C(C=C(NC5=O)C)C)C
Summary of the method: as §1

epoxomicin = compound: CC[C@H](C)[C@@H](C(=O)N[C@@H]([C@@H](C)O)C(=O)N[C@@H](CC(C)C)C(=O)[C@]1(CO1)C)NC(=O)[C@H]([C@@H](C)CC)N(C)C(=O)C [epoxomicin]
Summary of the method: as §1

[3] = compound: CCn1c(C(=O)N(C2CC2)C2CC2)cc2c3c(ncn3C)c(Nc3cc(C)n(C)n3)nc21
Summary of the method: as §1

[4] = compound: CCn1cc(-c2ccnc3[nH]c(-c4cccc(CN(C)C)c4)cc23)c(-c2ccc(NC(=O)N(C)C)cc2)n1
Summary of the method: as §1

[5] = compound: CN(C)CC(=O)Nc1ccc2[nH]c(=O)c3ccccc3c2c1
Summary of the method: as §1

rosiglitazone = compound: CN(CCOC1=CC=C(C=C1)C[C@H]2C(=O)NC(=O)S2)C3=CC=CC=N3 (racemic) [rosiglitazone]
Summary of the method: as §1

[6] = compound: CN1C2=C(C3=C1C(=O)N(N=C3)CC4=CC(=CC=C4)N)SC(=C2)S(=O)C
Summary of the method: as §1

[7] = compound: CN1CCC(CNc2ccc3ncc(-c4cccc(OC(F)(F)F)c4)n3n2)CC1
Summary of the method: as §1

saracatinib = compound: CN1CCN(CCOc2cc(OC3CCOCC3)c3c(Nc4c(Cl)ccc5c4OCO5)ncnc3c2)CC1 [saracatinib]
Summary of the method: as §1

sotrastaurin = compound: CN1CCN(c2nc(C3=C(c4c[nH]c5ccccc45)C(=O)NC3=O)c3ccccc3n2)CC1 [sotrastaurin]
Summary of the method: as §1

alvocidib = compound: CN1CC[C@H](c2c(O)cc(O)c3c(=O)cc(-c4ccccc4Cl)oc23)[C@H](O)C1 [alvocidib]
Summary of the method: as §1

Tubastatin A = compound: CN1CCc2c(c3ccccc3n2Cc2ccc(C(=O)NO)cc2)C1 [Tubastatin A]
Summary of the method: as §1

[8] = compound: CNC(=O)C1=CC=CC=C1NC2=NC(=NC=C2Cl)NC3=C(C=C(C=C3)N4CCOCC4)OC
Summary of the method: as §1

defactinib = compound: CNC(=O)c1ccc(Nc2ncc(C(F)(F)F)c(NCc3nccnc3N(C)S(C)(=O)=O)n2)cc1 [defactinib]
Summary of the method: as §1

rucaparib = compound: CNCc1ccc(-c2[nH]c3cc(F)cc4c3c2CCNC4=O)cc1 [rucaparib]
Summary of the method: as §1

[9] = compound: CNc1nc(-c2ccc3c(N)n[nH]c3c2)cc(N2C[C@@H](C(=O)NC3CCCCC3)CC[C@H]2C)n1
Summary of the method: as §1

encorafenib = compound: COC(=O)N[C@@H](C)CNc1nccc(-c2cn(C(C)C)nc2-c2cc(Cl)cc(NS(C)(=O)=O)c2F)n1 [encorafenib]
Summary of the method: as §1

[10] = compound: COC(=O)[C@H](CCSC)NC(=O)C1=C(C=C(C=C1)NC[C@H](CS)N)C2=CC=CC=C2
Summary of the method: as §1

UniProt Q9UBR2, sequence (Q9UBR2 whole entry, looked up): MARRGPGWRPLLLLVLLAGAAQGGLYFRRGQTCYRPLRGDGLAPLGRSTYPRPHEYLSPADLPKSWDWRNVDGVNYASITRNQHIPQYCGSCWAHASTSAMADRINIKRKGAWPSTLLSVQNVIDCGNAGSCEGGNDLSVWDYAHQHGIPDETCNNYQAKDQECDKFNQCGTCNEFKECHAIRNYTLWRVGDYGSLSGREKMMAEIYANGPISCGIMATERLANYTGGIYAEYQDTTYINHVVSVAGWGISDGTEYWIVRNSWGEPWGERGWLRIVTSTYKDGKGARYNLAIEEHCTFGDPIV
UniProt P25685, sequence (P25685 whole entry, looked up): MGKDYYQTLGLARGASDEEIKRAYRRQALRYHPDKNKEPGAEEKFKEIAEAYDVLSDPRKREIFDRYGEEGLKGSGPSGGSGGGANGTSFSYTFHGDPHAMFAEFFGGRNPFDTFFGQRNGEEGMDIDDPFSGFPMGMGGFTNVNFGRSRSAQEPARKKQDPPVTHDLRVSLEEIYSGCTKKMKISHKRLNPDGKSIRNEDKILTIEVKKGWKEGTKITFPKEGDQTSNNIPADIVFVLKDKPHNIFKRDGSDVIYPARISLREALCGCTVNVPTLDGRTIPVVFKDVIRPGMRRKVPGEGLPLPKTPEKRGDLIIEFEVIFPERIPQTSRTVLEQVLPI
UniProt Q99615, sequence (Q99615 whole entry, looked up): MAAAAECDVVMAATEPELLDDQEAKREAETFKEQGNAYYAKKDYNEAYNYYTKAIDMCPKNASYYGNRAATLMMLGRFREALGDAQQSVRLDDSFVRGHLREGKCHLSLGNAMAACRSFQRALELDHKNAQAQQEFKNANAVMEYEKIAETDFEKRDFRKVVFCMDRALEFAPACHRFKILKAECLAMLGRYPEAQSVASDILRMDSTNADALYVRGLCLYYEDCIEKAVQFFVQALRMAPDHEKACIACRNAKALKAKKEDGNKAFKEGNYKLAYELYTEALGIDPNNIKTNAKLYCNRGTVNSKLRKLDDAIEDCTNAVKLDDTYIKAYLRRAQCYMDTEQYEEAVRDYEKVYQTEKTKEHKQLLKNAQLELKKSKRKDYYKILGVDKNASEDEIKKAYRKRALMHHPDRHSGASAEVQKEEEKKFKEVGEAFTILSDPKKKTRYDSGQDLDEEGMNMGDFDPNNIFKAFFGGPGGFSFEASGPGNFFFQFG
UniProt P12259, sequence (P12259 whole entry, looked up): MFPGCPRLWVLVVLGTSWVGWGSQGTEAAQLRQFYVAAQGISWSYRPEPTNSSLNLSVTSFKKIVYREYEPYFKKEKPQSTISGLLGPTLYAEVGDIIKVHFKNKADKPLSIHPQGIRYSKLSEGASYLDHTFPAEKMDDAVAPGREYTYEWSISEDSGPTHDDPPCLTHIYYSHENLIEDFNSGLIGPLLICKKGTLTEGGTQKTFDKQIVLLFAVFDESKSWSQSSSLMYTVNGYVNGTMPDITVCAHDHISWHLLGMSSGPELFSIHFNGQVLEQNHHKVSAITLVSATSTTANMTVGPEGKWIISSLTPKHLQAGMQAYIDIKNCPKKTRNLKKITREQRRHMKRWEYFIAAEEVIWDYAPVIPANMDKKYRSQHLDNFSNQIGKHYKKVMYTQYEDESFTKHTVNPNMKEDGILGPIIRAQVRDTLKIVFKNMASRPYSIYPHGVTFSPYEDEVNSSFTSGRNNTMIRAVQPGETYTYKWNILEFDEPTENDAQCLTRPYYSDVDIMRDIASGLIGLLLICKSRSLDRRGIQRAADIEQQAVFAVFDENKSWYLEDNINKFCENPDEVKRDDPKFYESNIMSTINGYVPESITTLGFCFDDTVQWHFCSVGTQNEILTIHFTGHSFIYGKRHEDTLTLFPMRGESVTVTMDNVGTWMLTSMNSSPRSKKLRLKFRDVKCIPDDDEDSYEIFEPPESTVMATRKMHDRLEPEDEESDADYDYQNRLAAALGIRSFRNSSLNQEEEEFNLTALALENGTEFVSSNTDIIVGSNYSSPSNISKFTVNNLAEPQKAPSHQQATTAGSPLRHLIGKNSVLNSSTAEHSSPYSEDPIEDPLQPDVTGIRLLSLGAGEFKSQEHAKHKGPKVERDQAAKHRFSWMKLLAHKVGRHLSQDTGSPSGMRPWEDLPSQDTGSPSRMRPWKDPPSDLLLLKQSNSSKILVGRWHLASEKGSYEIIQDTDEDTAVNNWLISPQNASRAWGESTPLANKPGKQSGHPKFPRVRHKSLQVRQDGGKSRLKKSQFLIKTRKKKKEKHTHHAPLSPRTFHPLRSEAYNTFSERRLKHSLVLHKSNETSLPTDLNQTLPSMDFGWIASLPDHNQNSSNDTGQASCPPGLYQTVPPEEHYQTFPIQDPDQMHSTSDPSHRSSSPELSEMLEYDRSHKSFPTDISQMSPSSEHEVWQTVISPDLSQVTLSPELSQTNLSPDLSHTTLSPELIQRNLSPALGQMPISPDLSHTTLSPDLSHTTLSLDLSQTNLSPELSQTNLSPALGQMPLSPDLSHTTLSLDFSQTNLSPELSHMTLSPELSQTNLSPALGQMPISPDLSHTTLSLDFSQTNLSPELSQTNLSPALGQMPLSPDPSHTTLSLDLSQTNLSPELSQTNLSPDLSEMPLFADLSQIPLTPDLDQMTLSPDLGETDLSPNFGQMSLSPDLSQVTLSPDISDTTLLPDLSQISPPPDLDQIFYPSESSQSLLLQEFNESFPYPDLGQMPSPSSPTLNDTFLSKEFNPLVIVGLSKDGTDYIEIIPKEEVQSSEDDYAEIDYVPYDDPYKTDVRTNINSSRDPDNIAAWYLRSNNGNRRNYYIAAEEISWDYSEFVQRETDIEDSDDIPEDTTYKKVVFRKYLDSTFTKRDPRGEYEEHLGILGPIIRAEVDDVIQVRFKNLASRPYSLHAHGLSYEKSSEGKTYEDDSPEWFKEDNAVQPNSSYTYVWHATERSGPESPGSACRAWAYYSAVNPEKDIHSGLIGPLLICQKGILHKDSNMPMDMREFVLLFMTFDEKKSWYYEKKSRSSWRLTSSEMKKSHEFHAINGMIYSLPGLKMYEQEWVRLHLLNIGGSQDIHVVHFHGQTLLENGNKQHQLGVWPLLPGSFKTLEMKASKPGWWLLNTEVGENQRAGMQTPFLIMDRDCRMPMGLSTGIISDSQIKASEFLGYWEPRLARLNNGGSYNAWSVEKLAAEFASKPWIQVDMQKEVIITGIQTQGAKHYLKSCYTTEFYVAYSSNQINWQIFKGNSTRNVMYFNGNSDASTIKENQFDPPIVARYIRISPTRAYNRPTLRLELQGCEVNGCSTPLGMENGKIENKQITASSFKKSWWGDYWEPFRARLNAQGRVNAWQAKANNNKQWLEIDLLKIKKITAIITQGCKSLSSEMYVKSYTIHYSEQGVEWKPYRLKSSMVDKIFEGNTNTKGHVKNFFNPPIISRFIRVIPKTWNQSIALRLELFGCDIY
UniProt Q9HBU6, sequence (Q9HBU6 whole entry, looked up): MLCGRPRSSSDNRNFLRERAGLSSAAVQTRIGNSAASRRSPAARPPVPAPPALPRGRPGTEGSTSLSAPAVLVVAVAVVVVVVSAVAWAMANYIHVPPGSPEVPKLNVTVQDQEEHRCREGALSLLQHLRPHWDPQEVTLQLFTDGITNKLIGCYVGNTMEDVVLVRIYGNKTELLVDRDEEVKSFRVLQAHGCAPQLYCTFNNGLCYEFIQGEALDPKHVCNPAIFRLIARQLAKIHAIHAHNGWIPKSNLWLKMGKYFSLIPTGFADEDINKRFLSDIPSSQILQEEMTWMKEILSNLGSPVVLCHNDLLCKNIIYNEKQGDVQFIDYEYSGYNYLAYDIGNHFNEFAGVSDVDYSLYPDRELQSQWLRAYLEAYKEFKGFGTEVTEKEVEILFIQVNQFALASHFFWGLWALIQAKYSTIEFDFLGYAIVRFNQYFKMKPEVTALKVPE
UniProt Q15392, sequence (Q15392 whole entry, looked up): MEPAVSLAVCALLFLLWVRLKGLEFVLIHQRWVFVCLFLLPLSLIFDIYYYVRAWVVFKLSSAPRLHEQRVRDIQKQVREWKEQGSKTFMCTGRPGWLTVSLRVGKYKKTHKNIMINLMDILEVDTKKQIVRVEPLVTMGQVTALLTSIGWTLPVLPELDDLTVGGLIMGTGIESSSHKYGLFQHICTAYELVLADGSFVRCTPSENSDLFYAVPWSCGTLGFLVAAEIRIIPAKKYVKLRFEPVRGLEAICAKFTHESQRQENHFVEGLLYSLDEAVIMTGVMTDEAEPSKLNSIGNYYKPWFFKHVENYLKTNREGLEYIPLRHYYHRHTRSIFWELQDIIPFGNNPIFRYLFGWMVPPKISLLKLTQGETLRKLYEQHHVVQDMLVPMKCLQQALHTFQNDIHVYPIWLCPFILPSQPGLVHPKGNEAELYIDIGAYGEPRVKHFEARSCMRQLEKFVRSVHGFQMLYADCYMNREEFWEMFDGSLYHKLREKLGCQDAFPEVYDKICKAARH
UniProt Q9NZN4, sequence (Q9NZN4 whole entry, looked up): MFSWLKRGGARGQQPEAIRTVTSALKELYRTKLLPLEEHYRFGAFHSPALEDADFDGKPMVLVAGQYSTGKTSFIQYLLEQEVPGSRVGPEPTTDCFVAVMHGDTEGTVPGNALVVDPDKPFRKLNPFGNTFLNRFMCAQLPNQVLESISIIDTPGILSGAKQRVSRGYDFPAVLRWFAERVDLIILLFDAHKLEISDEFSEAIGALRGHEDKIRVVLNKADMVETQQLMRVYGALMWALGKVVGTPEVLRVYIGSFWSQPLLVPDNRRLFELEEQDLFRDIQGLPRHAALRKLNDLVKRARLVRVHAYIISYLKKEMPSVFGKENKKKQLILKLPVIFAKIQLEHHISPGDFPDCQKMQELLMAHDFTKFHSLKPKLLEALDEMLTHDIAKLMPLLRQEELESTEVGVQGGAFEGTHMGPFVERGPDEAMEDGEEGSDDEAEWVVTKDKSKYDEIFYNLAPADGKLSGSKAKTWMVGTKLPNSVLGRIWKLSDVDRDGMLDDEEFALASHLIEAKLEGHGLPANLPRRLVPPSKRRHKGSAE

Target	log2 fold change [1]	log2 fold change (volasertib)	log2 fold change [2]	log2 fold change (epoxomicin)	log2 fold change [3]	log2 fold change [4]	log2 fold change [5]	log2 fold change (rosiglitazone)	log2 fold change [6]	log2 fold change [7]	log2 fold change (saracatinib)	log2 fold change (sotrastaurin)	log2 fold change (alvocidib)	log2 fold change (Tubastatin A)	log2 fold change [8]	log2 fold change (defactinib)	log2 fold change (rucaparib)	log2 fold change [9]	log2 fold change (encorafenib)	log2 fold change [10]
EHD2 (UniProt Q9NZN4)	-0.073	-0.243 (active)	0.027	0.023	-0.029	-0.085	0.007	0.039	-0.045	-0.002	0.016	0.017	-0.017	0.048	-0.031	-0.12	-0.019	-0.053	0.046	-0.061
DHX16 (UniProt O60231)	-0.032	-0.158	0.032	0.051	-0.05	-0.054	-0.025	0.031	-0.033	-0.012	0.024	-0.037	-0.045	-0.001	-0.042	-0.035	-0.027	0.028	0.019	-0.013
CTSC (UniProt P53634)	-0.419 (active)	-0.946 (active)	-0.034	0.023	0.015	-0.032	0.146	-0.047	-0.015	-0.433 (active)	0.03	0.046	0.074	-0.015	0.052	0.035	0.031	-0.005	-0.082	0.007
DHCR24 (UniProt Q15392)	0.769	1.21 (active)	0.104	-0.056	-0.1	0.06	0.236	0	-0.094	0.525	0.761	0.567	0.002	0.338	-0.094	-0.017	0.561	0.117	0.001	0.01
CTSZ (UniProt Q9UBR2)	-0.954 (active)	-1.54 (active)	-0.058	0.02	0.022	0	-0.026	-0.028	-0.087	-0.843 (active)	0.025	0.079	-0.008	-0.056	0.005	0	-0.098	0.012	-0.012	0.027
CTSV (UniProt O60911)	-0.719 (active)	-0.993 (active)	-0.054	-0.007	0.033	0.084	0.012	-0.013	-0.081	-1.29 (active)	-0.049	0.195	0.012	0.016	0.048	0.011	-0.056	0.062	0	0.02
ECPAS (UniProt Q5VYK3)	-0.188	-0.602 (active)	0.093	0.614 (active)	-0.097	-0.029	0.079	0.041	0.026	-0.143	-0.055	-0.124	-0.033	0.038	0.012	-0.06	0.09	0.027	0.122	-0.045
FAM3A (UniProt P98173)	0.024	-0.11	-0.02	0.029	0.085	0.066	0.019	0.101	-0.023	-0.128	0.038	0.001	-0.027	0.045	0.065	-0.035	0.017	0.075	0.118	-0.041
ETNK1 (UniProt Q9HBU6)	0.021	-0.24	0.021	0.157	-0.03	0.059	0.121	0	-0.14	0.041	-0.037	-0.045	-0.028	0.092	0.053	-0.001	0.295 (active)	-0.039	-0.007	-0.027
EMD (UniProt P50402)	-0.127	-0.273 (active)	0	-0.065	-0.004	0	-0.018	-0.054	0.003	-0.078	0.011	0.063	-0.043	-0.028	-0.046	-0.027	0.008	-0.064	-0.056	0.032
FAM50A (UniProt Q14320)	-0.158	-0.258 (active)	0.06	0.058	-0.022	0.053	0.029	0.001	-0.07	-0.052	0.11	-0.119	-0.064	0.029	0.056	-0.203	-0.027	0.08	0.055	-0.023
F5 (UniProt P12259)	-0.06	0.105	-0.018	-0.125	0.163	-0.048	-0.09	-0.054	0.141	-0.009	-0.003	0.139	0.134	-0.076	0.133	0.081	-0.079	-0.068	0.037	0.039
EIF4G1 isoform 8 (UniProt Q04637)	-0.114	-0.487	0.174	0.016	-0.076	0.005	0.031	0.047	0.181	-0.425	-0.08	-0.36	0.021	0.034	-0.067	0.008	0.197	-0.017	0.092	-0.05
DNAJC7 (UniProt Q99615)	-0.079	-0.266 (active)	0.104	0.073	-0.014	-0.025	0.014	0.017	-0.052	-0.142	0.001	-0.05	-0.069	0.002	0.034	-0.072	-0.016	0.056	0.045	-0.003
DCAF10 (UniProt Q5QP82)	-0.003	0.029	-0.038	-0.102	-0.049	-0.018	-0.043	-0.015	-0.026	0.022	0.09	0.021	-0.011	-0.094	-0.018	-0.009	-0.083	0.007	0.052	0
DNAJB1 (UniProt P25685)	0.011	-0.222 (active)	0.064	-0.041	-0.022	-0.026	-0.01	0.02	-0.064	-0.042	-0.003	-0.03	-0.094	-0.001	-0.011	-0.05	-0.025	-0.033	-0.009	-0.017
